± gives the standard deviation.
Key:
Details in all cases: modulator concentration 10 µM
[1] = system: RAW-Dual (murine macrophage reporter line); assay: NF-kB reporter (SEAP) activity fold change vs agonist alone; higher = enhanced NF-kB activity
How it was run: (§1)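 RAW-Dual murine macrophage reporter cells were plated at 50 000 per well in 384-well plates, pin-transferred compound to 10 μM final, and pre-incubated for 1 hour at 37 °C before a PRR agonist was added and the cells incubated overnight. NF-κB activity was read from supernatant SEAP with QUANTI-Blue at 620 nm absorbance, and IRF activity from Lucia luciferase with QUANTI-Luc by luminescence. Each signal was expressed as fold change by dividing by the mean agonist-only control on the same plate. Two replicate plates were averaged, with errors obtained by propagation.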

[2] = system: RAW-Dual (murine macrophage reporter line); assay: IRF reporter (Lucia luciferase) activity fold change vs agonist alone; higher = enhanced IRF activity
How it was run: as §1

[3] = system: RAW-Dual (murine macrophage reporter line); assay: viability score (confluency relative to resting cells, overnight) (fraction); higher = more viable, active = viable (0.7 or more)
How it was run: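 Two confluency masks, generated with IncuCyte software over all imaged wells, were applied to IncuCyte images of RAW-Dual macrophages. The cells, in 384-well plates, had been exposed overnight to 10 μM final compound. The viability score is confluency as a fraction of resting cells, and a compound met the cutoff only with both masks above 70% of resting cells.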

[4] = agonist: CpG ODN 1826 0.5 ug/mL

Work on `CN(C(=O)c1cncc(F)c1)C1CN(c2ccc3nnc(C4CC4)n3n2)C1` yielded an NF-kB reporter [1, 4] of 0.937 ± 0.055, an NF-kB reporter ([1]; agonist: LPS 0.1 ug/mL) of 0.988 ± 0.078 and an NF-kB reporter ([1]; agonist: MPLA […]) of 0.83 ± 0.082. For the same molecule, the IRF reporter ([2]; agonist: 3'3'-cGAMP 10 ug/mL) was 0.956 ± 0.087, the IRF reporter ([2]; agonist: LPS 0.1 ug/mL) was 0.991 ± 0.14 and the IRF reporter ([2]; agonist: MPLA […]) was 0.859 ± 0.4. The viability score [3] was 1 (active).

Molecule `COC(=O)N[C@H](C(=O)N[C@@H](Cc1ccccc1)[C@@H](O)CN(Cc1ccc(-c2ccccn2)cc1)NC(=O)[C@@H](NC(=O)OC)C(C)(C)C)C(C)(C)C.O=S(=O)(O)O` has an NF-kB reporter [1, 4] of 1.78 ± 0.14, an NF-kB reporter ([1]; agonist: LPS 0.1 ug/mL) of 1.27 ± 0.1 and an NF-kB reporter ([1]; agonist: MPLA […]) of 1.46 ± 0.15. The IRF reporter ([2]; agonist: 3'3'-cGAMP 10 ug/mL) was 0.886 ± 0.064, the IRF reporter ([2]; agonist: LPS 0.1 ug/mL) was 1.02 ± 0.061 and the IRF reporter ([2]; agonist: MPLA […]) was 1.14 ± 0.1. For the same molecule, the viability score [3] was 1.01 (active).

`CCCCN(CCCC)CC(=O)Nc1c2c(nc3ccccc13)CCC2.O=C(O)C(=O)O` was tested, and the NF-kB reporter [1, 4] was 0.63 ± 0.035, the NF-kB reporter ([1]; agonist: LPS 0.1 ug/mL) was 1.1 ± 0.067 and the NF-kB reporter ([1]; agonist: MPLA […]) was 1.15 ± 0.068. It also gave an IRF reporter ([2]; agonist: 3'3'-cGAMP 10 ug/mL) of 1.38 ± 0.053, an IRF reporter ([2]; agonist: LPS 0.1 ug/mL) of 1.98 ± 0.13 and an IRF reporter ([2]; agonist: MPLA […]) of 0.98 ± 0.15. The viability score [3] was 0.308 (inactive).

Work on `CCOC(=O)Nc1nc(C)c(C(C)=O)s1` yielded an NF-kB reporter [1, 4] of 0.763 ± 0.059, an NF-kB reporter ([1]; agonist: LPS 0.1 ug/mL) of 0.872 ± 0.046 and an NF-kB reporter ([1]; agonist: MPLA […]) of 1.12 ± 0.098. It also gave an IRF reporter ([2]; agonist: 3'3'-cGAMP 10 ug/mL) of 0.996 ± 0.058, an IRF reporter ([2]; agonist: LPS 0.1 ug/mL) of 1.35 ± 0.081 and an IRF reporter ([2]; agonist: MPLA […]) of 1.44 ± 0.14. The viability score [3] was 1.02 (active).

With `COCCOC(=O)C1=C(C)NC(C)=C(C(=O)OC(C)C)C1c1cccc([N+](=O)[O-])c1` (stereo unspecified) the NF-kB reporter [1, 4] was 0.837 ± 0.07, the NF-kB reporter ([1]; agonist: LPS 0.1 ug/mL) was 1.05 ± 0.064 and the NF-kB reporter ([1]; agonist: MPLA […]) was 0.88 ± 0.076. It also gave an IRF reporter ([2]; agonist: 3'3'-cGAMP 10 ug/mL) of 1.11 ± 0.037, an IRF reporter ([2]; agonist: LPS 0.1 ug/mL) of 1.31 ± 0.18 and an IRF reporter ([2]; agonist: MPLA […]) of 1.11 ± 0.13. For the same molecule, the viability score [3] was 0.979 (active).

`Cc1nc(NC(=O)N2CCC[C@H]2C(N)=O)sc1-c1ccnc(C(C)(C)C(F)(F)F)c1` showed an NF-kB reporter [1, 4] of 0.626 ± 0.034, an NF-kB reporter ([1]; agonist: LPS 0.1 ug/mL) of 0.894 ± 0.072 and an NF-kB reporter ([1]; agonist: MPLA […]) of 1.6 ± 0.66. For the same molecule, the IRF reporter ([2]; agonist: 3'3'-cGAMP 10 ug/mL) was 0.916 ± 0.066, the IRF reporter ([2]; agonist: LPS 0.1 ug/mL) was 1.18 ± 0.24 and the IRF reporter ([2]; agonist: MPLA […]) was 1.32 ± 0.33. The viability score [3] was 1.02 (active).

`Brc1ccc(-c2cc(-c3ccccc3)nc(N3CCOCC3)n2)cc1` showed an NF-kB reporter [1, 4] of 0.81 ± 0.087, an NF-kB reporter ([1]; agonist: LPS 0.1 ug/mL) of 0.995 ± 0.11 and an NF-kB reporter ([1]; agonist: MPLA […]) of 1.12 ± 0.13. The IRF reporter ([2]; agonist: 3'3'-cGAMP 10 ug/mL) was 0.977 ± 0.059, the IRF reporter ([2]; agonist: LPS 0.1 ug/mL) was 1.35 ± 0.25 and the IRF reporter ([2]; agonist: MPLA […]) was 1.59 ± 0.38. For the same molecule, the viability score [3] was 1.01 (active).

For `CS(=O)(=O)O.Cc1ccc(N(CC2=NCCN2)c2cccc(O)c2)cc1`, the NF-kB reporter [1, 4] was 0.981 ± 0.19, the NF-kB reporter ([1]; agonist: LPS 0.1 ug/mL) was 1.03 ± 0.34 and the NF-kB reporter ([1]; agonist: MPLA […]) was 0.957 ± 0.09. The IRF reporter ([2]; agonist: 3'3'-cGAMP 10 ug/mL) was 0.628 ± 0.019, the IRF reporter ([2]; agonist: LPS 0.1 ug/mL) was 1.09 ± 0.28 and the IRF reporter ([2]; agonist: MPLA […]) was 1.04 ± 0.08. The viability score [3] was 1 (active).

In the case of `COc1cc(OC)cc(C(=O)N2CCN(c3ccc(Nc4cccc(C)n4)nn3)CC2)c1`, the NF-kB reporter [1, 4] is reported as 0.54 ± 0.042, the NF-kB reporter ([1]; agonist: LPS 0.1 ug/mL) is reported as 0.981 ± 0.081 and the NF-kB reporter ([1]; agonist: MPLA […]) is reported as 1.01 ± 0.029. For the same molecule, the IRF reporter ([2]; agonist: 3'3'-cGAMP 10 ug/mL) was 0.904 ± 0.039, the IRF reporter ([2]; agonist: LPS 0.1 ug/mL) was 0.951 ± 0.096 and the IRF reporter ([2]; agonist: MPLA […]) was 1.12 ± 0.2. For the same molecule, the viability score [3] was 0.996 (active).

`COc1ccc(S(=O)(=O)Nc2ccc(Oc3ccccc3)cc2)cc1` showed an NF-kB reporter [1, 4] of 1.04 ± 0.18, an NF-kB reporter ([1]; agonist: LPS 0.1 ug/mL) of 1.02 ± 0.11 and an NF-kB reporter ([1]; agonist: MPLA […]) of 2.55 ± 1.5. The IRF reporter ([2]; agonist: 3'3'-cGAMP 10 ug/mL) was 0.972 ± 0.033, the IRF reporter ([2]; agonist: LPS 0.1 ug/mL) was 1.17 ± 0.13 and the IRF reporter ([2]; agonist: MPLA […]) was 1.21 ± 0.2. For the same molecule, the viability score [3] was 1.01 (active).

`O=C(O)c1ccc2c(c1)nc(Nc1cccc(Cl)c1)c1ccncc12` was tested, and the NF-kB reporter [1, 4] was 1.24 ± 0.19, the NF-kB reporter ([1]; agonist: LPS 0.1 ug/mL) was 1.35 ± 0.35 and the NF-kB reporter ([1]; agonist: MPLA […]) was 1.4 ± 0.34. For the same molecule, the IRF reporter ([2]; agonist: 3'3'-cGAMP 10 ug/mL) was 0.993 ± 0.033, the IRF reporter ([2]; agonist: LPS 0.1 ug/mL) was 1.39 ± 0.32 and the IRF reporter ([2]; agonist: MPLA […]) was 0.832 ± 0.083. The viability score [3] was 0.986 (active).

Molecule `COc1ccc(-c2cc(=O)c3c(O)cc(O)cc3o2)cc1O` has an NF-kB reporter [1, 4] of 1.38 ± 0.11, an NF-kB reporter ([1]; agonist: LPS 0.1 ug/mL) of 1.15 ± 0.056 and an NF-kB reporter ([1]; agonist: MPLA […]) of 1.3 ± 0.04. It also gave an IRF reporter ([2]; agonist: 3'3'-cGAMP 10 ug/mL) of 0.641 ± 0.036, an IRF reporter ([2]; agonist: LPS 0.1 ug/mL) of 0.426 ± 0.076 and an IRF reporter ([2]; agonist: MPLA […]) of 0.356 ± 0.063. The viability score [3] was 0.985 (active).

`CCCOc1ccc(C=C2SC(N3CCN(c4ccccc4C)CC3)=NC2=O)cc1` was tested, and the NF-kB reporter [1, 4] was 1.06 ± 0.079, the NF-kB reporter ([1]; agonist: LPS 0.1 ug/mL) was 0.989 ± 0.078 and the NF-kB reporter ([1]; agonist: MPLA […]) was 0.975 ± 0.061. It also gave an IRF reporter ([2]; agonist: 3'3'-cGAMP 10 ug/mL) of 0.954 ± 0.049, an IRF reporter ([2]; agonist: LPS 0.1 ug/mL) of 0.988 ± 0.051 and an IRF reporter ([2]; agonist: MPLA […]) of 0.968 ± 0.14. The viability score [3] was 1 (active).

— the supplement of paper PMC10646978
